From PubChem BioAssay (NCI)
Compounds without any hit were thinned out: in the full panel of roughly 83,000, 20% have a hit.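 Percent growth is the endpoint: 0 to 100 indicates growth inhibition (40 means 60% inhibition), 0 means no net growth, and negative values indicate cell death.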 Unmarked numbers belong to inactive results. Activity calls are given as the source filed them. Rule for the calls: active = growth percent below 10; inactive = the rest.

Experiments:
Assay in all cases: NCI-60 one-dose screen, 48 h (100 = growth as untreated, 0 = no growth, -100 = all killed)
NCI-H23 lung = settings: 10 µM unless noted
NCI-H226 lung = settings: 10 µM unless noted
NCI-H322M lung = settings: 10 µM unless noted
HOP-62 NSCLC = settings: 10 µM unless noted
NCI-H460 lung = settings: 10 µM unless noted
HOP-92 NSCLC = settings: 10 µM unless noted
NCI-H522 lung = settings: 10 µM
786-0 renal = settings: 10 µM unless noted
COLO 205 colon = settings: 10 µM unless noted
A549/ATCC NSCLC = settings: 10 µM unless noted

Row | Compound | growth (NCI-H23 lung) | growth (NCI-H226 lung) | growth (NCI-H322M lung) | growth (HOP-62 NSCLC) | growth (NCI-H460 lung) | growth (HOP-92 NSCLC) | growth (NCI-H522 lung) | growth (786-0 renal) | growth (COLO 205 colon) | growth (A549/ATCC NSCLC)
1 | Oc1c(Cl)cc(Cl)c(Cl)c1Cc1c(O)c(Cl)cc(Cl)c1Cl | -0.673% (active) | 18% | -1.98% (active) | 21.5% | 5.9% (active) | -21.7% (active) | -3.33% (active) | 12.2% | 70.3% | 
2 | O=Nc1c2cccnc2n2nnc3ccc(Cl)cc3c12 | 66.4% | 85.9% | 107% | 115% | 27.7% | -40.5% (active) | -71.5% (active) | 59% | -5.58% (active) | 
3 | CCCCCc1c(C)[nH]c(/C=C2\N=C(c3ccc[nH]3)C=C2Oc2ccccc2)c1C | -80.2% [100 µM] (active) | -38.2% [100 µM] (active) | -49.8% [100 µM] (active) | -46.4% [100 µM] (active) | -38.6% [100 µM] (active) | -41.3% [100 µM] (active) |  | -76.3% [100 µM] (active) | -53.9% [100 µM] (active) | -81.6% [100 µM] (active)
4 | CCSc1nc(-c2ccc(F)cc2)c(C#N)c(=O)[nH]1 | 95.2% | 98.7% | 101% | 110% | 108% | 131% | 96.8% | 108% | 126% | 
